Rows were chosen to be rich in hits. Some 17% of all compounds tested hit in one or more screens of this group.
TDP1 cell CPT: growth inhibition of DT40 Tdp1-/-;hTDP1 cells with camptothecin (screen for TDP1 inhibitors) | chicken DT40 Tdp1-/-;hTDP1 cells + 20 nM CPT, ATP luminescence, 48 h | Potency, µM (titrated, usually from 46.2 µM), without a hit: at the top dose activity change, negative = growth inhibition, actives largely listed as inhibitors | 420,000 tested, 12% active | AID 686979; also: % is scaled to controls: 0 for no effect and ±100 for the full control effect; nearly all actives have a fitted effect of over 55% in size
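Cell growth measured by CellTiter-Glo luminescence after a minimum 48 h, 37 C compound exposure with 20 nM CPT in Tdp1-knockout DT40 cells stably expressing hTDP1, seeded 400/well; qHTS titration format.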
TGFb SMAD3 inh: TGF-b pathway inhibition; HepG2 CAGA-GFP TGF-b/SMAD3 reporter, GFP fluorescence, 18 h; TGF-beta stimulated, 500 pg/mL final; Potency, µM (highest dose often 46.1 µM), inactives show top-dose activity, negative = inhibition, actives largely listed as inhibitors; 410,000 tested, 1.2% active; AID 588855; also: % is scaled to controls: 0 for no effect and ±100 for the full control effect; nearly all actives have a fitted effect of over 65% in size
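Read-out: total well GFP (ex488/em500-530) summed from mean per-cell fluorescence. Cells: HEPG2 CAGA-GFP, 1% FBS DMEM, 18 h at 37 degrees C with 500 pg/mL final TGF-beta. Unstimulated wells served as the full-inhibition control; stimulated DMSO wells = 0%.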
HT1080 IDH1KD tx: kills HT-1080 cells with IDH1 knockdown. HT-1080 IDH1 knockdown viability, ATP luminescence, 48 h. Potency, µM (top dose mostly 46.1 µM), for inactives: at the top dose activity, negative = toxicity, usual class: cytotoxic. 360,000 tested, 2% active. AID 686971;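 also: 0% = DMSO wells and -100% = cell-free medium wells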
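Using the IDH1-knockdown HT-1080 line run in the same batch and compound series as the NT line, viability after 48 h at 37 °C was determined by CellTiter-Glo luminescence and expressed as % activity.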
HT1080NT lethal: kills 2HG-producing HT-1080-NT fibrosarcoma cells. HT-1080-NT fibrosarcoma viability, CellTiter-Glo ATP luminescence, 48 h. Potency, µM (doses to about 46.1 µM), for the others: at the highest dose activity, negative = less viability, most hits filed as cytotoxic. 360,000 tested, 1.6% active;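 also: NT is the 2HG producing partner of a matched IDH1 knockdown line; 0% = DMSO-treated cells and -100% = media-only wells without cells; nearly all actives have a fitted effect of over 55% in size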
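750 cells/well, RPMI + 5% FBS; 2 h settle, compound pin-transfer, 48 h at 37 degrees C. CellTiter-Glo 10 min RT, luminescence. Normalized to DMSO and media-only wells.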
TDP1 cell noCPT: qHTS for Inhibitors of human tyrosyl-DNA phosphodiesterase 1 (TDP1): qHTS in cells in absence of CPT; DT40 Tdp1-/- hTDP1 cells, no CPT, ATP luminescence, 48 h; Potency, µM (titrated, usually from 46.2 µM), for inactives: at the highest dose activity change, negative = growth inhibition, usual class: inhibitors; 420,000 tested, 15% active; also: % is scaled to controls: 0 for no effect and ±100 for the full control effect; nearly all actives have a fitted effect of over 55% in size
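Cells were dispensed at 400 per well, compounds added by pin tool, plates incubated ≥48 hr at 37 °C, then CellTiter-Glo added for 30 min at room temperature before luminescence reading. Line: DT40 Tdp1-/- complemented with hTDP1; camptothecin omitted.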
HepG2 viability: counter-screen for TGF-b inhibitors: cytotoxicity in HepG2 cells | AID 588856 | 410,000 tested, 0.76% active | Potency, µM (highest dose often 46.1 µM), without a hit: at the top dose activity change, negative = cytotoxicity, most hits filed as cytotoxic | HepG2 CAGA-GFP viability, ATP luminescence, 18 h
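CellTiter-Glo luminescence gave cytotoxicity after 18 hours at 37 degrees C. The cells were HepG2 CAGA-GFP in 1% FBS DMEM, stimulated with 500 pg/mL TGF-beta after compound addition. %Activity was normalised to no-cell wells (complete cell-killing) and DMSO (no toxicity), and curves were fitted and classified.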
An asterisk follows results filed as active; ? = inconclusive; . = no result given; [ ] = dose if it differs, or a comment. Calls follow the shape of the dose curve; as a rule, active = well fitted curve in the direction sought with a large enough effect; inconclusive = small, poorly fitted or top-dose-only effect, or another doubt; inactive = no such curve, though single readings can be large; an effect the other way counts as inactive or inconclusive. Potency is read from the fitted curve at half-maximal effect.

SMILES | TDP1 cell CPT | TGFb SMAD3 inh | HT1080 IDH1KD tx | HT1080NT lethal | TDP1 cell noCPT | HepG2 viability
CCCCn1c(N)c(N(CC(C)C)C(=O)CSc2nnc(C)n2-c2ccc(OC)cc2)c(=O)[nH]c1=O | 7% | 13% | 2% | 9% | 15% | 2%
COC(=O)/C=C1\N/C(=N/c2nc(C)c3cc(OC)ccc3n2)NC1=O | 12µM* | -28% | ? | -24% | 9.2µM* | -2%
COc1ccc(CNc2ncnc3c2c(-c2ccccc2)cn3-c2ccccc2)cc1 | ? | -5% | . | . | 21µM* | -3%
COc1ccccc1N1CCN(C(=O)C2CCN(S(=O)(=O)c3ccc(C)cc3)CC2)CC1 | -15% | 9% | -7% | 3% | ? | -5%
Cc1cccc(-c2nc3c(C#N)c[nH]n3c2NC2CCCCC2)c1 | ? | -6% | . | . | 21µM* | -11%
O=C(N/N=C/c1ccc([N+](=O)[O-])o1)c1cc(-c2ccncc2)nc2ccccc12 | 7.1µM* | 14% | ? | 4µM* | 3.2µM* | -42%
COc1cc(NC(=O)c2ccccc2)c(OC)cc1NC(=O)CSc1[nH]c(=O)cc(C)c1C#N | 3.7µM* | 0% | ? | ? | 2.3µM* | 2%
O=S(=O)(NCc1cn2ccsc2n1)c1ccc(Oc2ccccc2)cc1 | 9.2µM* | 5% | -9% | -3% | 10µM* | -3%
CC(=O)c1ccccc1NC(=O)COC(=O)c1c(C)nn(-c2ccccc2)c1C | ? | -2% | -11% | -4% | 15µM* | -36%
O=C(CN1C(=O)NC2NC(=O)NC21)N/N=C/c1ccccc1O (centres undefined) | 10% | -4% | 1% | 1% | -3% | -8%
CCN1C=CC(=C2C(=O)c3ccccc3C2=O)C=C1 | 16µM* | -6% | 11µM* | 10µM* | 15µM* | -81%
O=C(c1csnn1)N1CCC2(CCCN(c3ccncc3)C2)CC1 | 2% | . | . | . | ? | .
CN(C)CCC1(c2ccccc2)CCN(C)C1=O (centres undefined) | -12% | 4% | -4% | -7% | 0% | 3%
COc1cc2nc(CCc3ccccc3)oc(=O)c2cc1OC | 1% | -6% | -1% | 19% | 2% | -24%
Cc1cccc(C)c1-n1nnnc1SCc1nc(N)nc(N(C)C)n1 | 2.3µM* | 5.6µM* | ? | ? | 2.1µM* | -61%
N=c1n(CC(=O)O)c2ccccc2n1Cc1ccccc1Cl | -4% | -1% | 0% | -3% | 7% | -5%
Cc1nc(N2CCN(c3ccccn3)CC2)c2c(C)c(C(=O)N3CCN(c4cccc(Cl)c4)CC3)sc2n1 | 15µM* | -7% | -17% | 0% | 21µM* | 6%
CC(=O)c1cccc(NC(=O)Cc2cccs2)c1 | -2% | -2% | -2% | 19% | -21% | 2%
Cc1ccc(CN2CCSCC2)cc1 | 5% | 10% | 5% | 7% | 1% | 24%
Cc1cc(OI)c(C(C)C)cc1-c1cc(C(C)C)c(OI)cc1C | ? | . | . | . | -13% | .
CC(OC(=O)Cc1n[nH]c(=O)c2ccccc12)C(=O)Nc1ccc(Cl)cn1 (centres undefined) | ? | -1% | -4% | 2% | ? | 0%
Cc1ccc2nc(NCc3ccccc3Cl)c3nnnn3c2c1 | ? | 69% | . | . | 10µM* | -3%

Bioassay records from PubChem.
